Reference: PubChem BioAssay (NCI)
About 83,000 compounds went through this panel and 20% of them were active in at least one assay; those are over-represented in the sample as a whole.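 Values shown are percent growth following 48 h exposure of cells in 96-well plates to a single concentration of compound; below 10 was considered active.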 Active and inactive are the calls of the source.

What was measured:
Assay in all cases: NCI-60 one-dose screen, 48 h (100 = growth as untreated, 0 = no growth, -100 = all killed)
HCT-15 colon = conditions: 10 µM unless noted
HT29 colon = conditions: 10 µM unless noted
SNB-75 CNS = conditions: 10 µM unless noted
U251 CNS = conditions: 10 µM unless noted
PC-3 prostate = conditions: 10 µM unless noted
UACC-62 melanoma = conditions: 10 µM unless noted
LOX IMVI melanoma = conditions: 10 µM
SK-MEL-28 melanoma = conditions: 10 µM unless noted
SK-MEL-2 melanoma = conditions: 10 µM unless noted
EKVX NSCLC = conditions: 10 µM unless noted
UO-31 renal = conditions: 10 µM unless noted
TK-10 renal = conditions: 10 µM unless noted
ACHN renal = conditions: 10 µM unless noted
CAKI-1 renal = conditions: 10 µM unless noted
A498 renal = conditions: 10 µM unless noted
CCRF-CEM leukemia = conditions: 10 µM unless noted
MOLT-4 leukemia = conditions: 10 µM unless noted
SK-MEL-5 melanoma = conditions: 10 µM unless noted
SNB-19 CNS = conditions: 10 µM unless noted
SN12C renal = conditions: 10 µM unless noted

Measured: growth

CC(=O)OC[C@@]1(C)C2CC[C@]3(C)C(CC=C4C5CC(C)(C)CC[C@]5(C(=O)Nc5ccc(C)cc5)CC[C@]43C)[C@@]2(C)C[C@@H](OC(C)=O)[C@@H]1OC(C)=O (stereo partly specified)
inactive: HCT-15 colon 35.1% | HT29 colon 30.6% | SNB-75 CNS 57% | U251 CNS 40.7% | PC-3 prostate 34.3% | UACC-62 melanoma 48.2% | LOX IMVI melanoma 12.5% | SK-MEL-28 melanoma 77.1% | SK-MEL-2 melanoma 39.4% | EKVX NSCLC 32.4% | UO-31 renal 40.9% | TK-10 renal 53.2% | ACHN renal 38.9% | CAKI-1 renal 45.8% | A498 renal 67.1% | CCRF-CEM leukemia 32.8% | MOLT-4 leukemia 34.4%

CC1(C)CC[C@]2(C(=O)Nc3ccccc3)CC[C@]3(C)C(=CCC4[C@@]5(C)C[C@@H](O)[C@H](O)[C@@](C)(CO)C5CC[C@]43C)C2C1 (stereo partly specified)
inactive: HCT-15 colon 42.5% | HT29 colon 22.1% | SNB-75 CNS 85.5% | U251 CNS 51.1% | PC-3 prostate 20.4% | SK-MEL-5 melanoma 20.2% | UACC-62 melanoma 57.5% | LOX IMVI melanoma 53.1% | SK-MEL-28 melanoma 70.6% | SK-MEL-2 melanoma 59.8% | EKVX NSCLC 52.9% | UO-31 renal 47.3% | TK-10 renal 86.7% | ACHN renal 59.9% | A498 renal 56.9% | CCRF-CEM leukemia 30.4%
active: MOLT-4 leukemia 5.99%

Cc1ccc(-n2c(-c3cc4ccccc4nc3Cl)noc2=O)cc1
inactive: HCT-15 colon 39.1% | HT29 colon 110% | SNB-75 CNS 40.1% | U251 CNS 83.7% | PC-3 prostate 75.5% | SK-MEL-5 melanoma 66.1% | UACC-62 melanoma 56% | LOX IMVI melanoma 85.1% | SK-MEL-28 melanoma 97.1% | SK-MEL-2 melanoma 80.9% | EKVX NSCLC 47.5% | UO-31 renal 72.4% | TK-10 renal 122% | ACHN renal 93.6% | CAKI-1 renal 49.8% | A498 renal 137% | CCRF-CEM leukemia 84.6% | MOLT-4 leukemia 76.5%

CC(=O)/C=C/c1cccc2c1C(=O)NC(C)(c1cc3cc(Br)ccc3oc1=O)N2 (stereo unspecified)
inactive: HCT-15 colon 14.6% | HT29 colon 27.6% | SNB-19 CNS 51.8% | U251 CNS 18.6% | PC-3 prostate 21.6% | SK-MEL-5 melanoma 13.1% | UACC-62 melanoma 13% | LOX IMVI melanoma 14.8% | SK-MEL-28 melanoma 58.8% | EKVX NSCLC 34.3% | SN12C renal 12.7% | UO-31 renal 22% | TK-10 renal 58.6% | ACHN renal 22.7% | CAKI-1 renal 21.3% | A498 renal 104%
active: SK-MEL-2 melanoma -0.79% | CCRF-CEM leukemia 0.825% | MOLT-4 leukemia -6.34%

O=C(Cn1c(/C=C/c2ccccc2)nc2ccccc2c1=O)Nc1ccc(Cl)cc1
inactive: HCT-15 colon 78% | HT29 colon 75.5% | SNB-19 CNS 52.8% | U251 CNS 20.1% | PC-3 prostate 72.6% | SK-MEL-5 melanoma 103% | UACC-62 melanoma 90.4% | LOX IMVI melanoma 25.4% | SK-MEL-28 melanoma 108% | SK-MEL-2 melanoma 114% | EKVX NSCLC 98.6% | SN12C renal 19.2% | CAKI-1 renal 20.4% | CCRF-CEM leukemia 85.6% | MOLT-4 leukemia 86.9%
active: UO-31 renal -24.6% | TK-10 renal -12% | ACHN renal -65.6% | A498 renal -15.5%

O=C(NN1C(=O)/C(=C/C=C/c2ccc([N+](=O)[O-])o2)SC1=S)c1ccccc1O
active: HCT-15 colon -80.3% | HT29 colon -72.2% | SNB-75 CNS -61.8% | PC-3 prostate -6.66% | SK-MEL-5 melanoma -100% | UACC-62 melanoma -93.7% | LOX IMVI melanoma -91.6% | SK-MEL-28 melanoma -94.6% | SK-MEL-2 melanoma -86.9% | EKVX NSCLC -94.1% | SN12C renal -98.2% | UO-31 renal -99.5% | TK-10 renal -87.6% | ACHN renal -100% | CAKI-1 renal -100% | A498 renal -61.2% | CCRF-CEM leukemia 5.02%

O=c1[nH]n(C(=S)N/N=C/c2ccccc2Cl)c(=O)c2ccccc12
active: HCT-15 colon -41.3% | HT29 colon 0.552% | U251 CNS -46.5% | UACC-62 melanoma -65.4% | SK-MEL-28 melanoma -26.3% | SK-MEL-2 melanoma -33% | EKVX NSCLC -35.4% | SN12C renal 7.3% | CCRF-CEM leukemia -11.2% | MOLT-4 leukemia -1.75%
inactive: SNB-75 CNS 52.1% | PC-3 prostate 22.6% | UO-31 renal 15.6% | TK-10 renal 25.8% | CAKI-1 renal 27.5% | A498 renal 38.7%

Cc1ccccc1[C@H]1C(C(=O)c2ccc(Cl)cc2)C2(N[C@@H]1c1ccccc1)C(=O)Nc1ccc(Br)cc12 (stereo partly specified)
inactive: SNB-19 CNS 38.4% | SK-MEL-5 melanoma 35.3% | UACC-62 melanoma 11.2% | SK-MEL-28 melanoma 41% | EKVX NSCLC 26.4% | UO-31 renal 14.1% | TK-10 renal 41.6% | CAKI-1 renal 23% | A498 renal 44.3%
active: HCT-15 colon 7.15% | HT29 colon -58.6% | U251 CNS -3.71% | PC-3 prostate -4.58% | LOX IMVI melanoma -95.3% | SK-MEL-2 melanoma -11.2% | SN12C renal -82.1% | ACHN renal 7.11% | CCRF-CEM leukemia 5.11% | MOLT-4 leukemia -2.55%

O=C1C(=Nc2ccc(F)c(Cl)c2)c2cccc3cccc1c23
active: HCT-15 colon 8.52% | HT29 colon 5.96% | CCRF-CEM leukemia 6.25%
inactive: SNB-75 CNS 66.5% | U251 CNS 24.7% | UACC-62 melanoma 52.8% | LOX IMVI melanoma 46.9% | SK-MEL-28 melanoma 57.9% | SK-MEL-2 melanoma 97.5% | EKVX NSCLC 75.5% | SN12C renal 57.3% | UO-31 renal 38.2% | TK-10 renal 111% | ACHN renal 32.2% | CAKI-1 renal 55.4% | A498 renal 118%

CCCCSc1nc(Nc2ccc(S(N)(=O)=O)cc2)c(C#N)c(-c2cc(OC)c(OC)c(OC)c2)n1
inactive: HCT-15 colon 25.7% | HT29 colon 42% | SNB-19 CNS 54.5% | U251 CNS 43.3% | PC-3 prostate 16.7% | SK-MEL-5 melanoma 20.5% | UACC-62 melanoma 21.9% | SK-MEL-28 melanoma 35.1% | SK-MEL-2 melanoma 87.7% | EKVX NSCLC 55.2% | SN12C renal 23.1% | UO-31 renal 12.1% | TK-10 renal 82.2% | ACHN renal 12.2% | CAKI-1 renal 34.9% | A498 renal 88.1% | CCRF-CEM leukemia 22.1%
active: LOX IMVI melanoma 7.76% | MOLT-4 leukemia -29.9%

O=C(COc1ccc(NC(=O)Nc2ccc(Cl)c(Cl)c2)cc1)N=Nc1c(O)[nH]c2ccc([N+](=O)[O-])cc12
inactive: HCT-15 colon 88.5% | HT29 colon 81.6% | SNB-75 CNS 66.2% | U251 CNS 19.4% | PC-3 prostate 71.6% | UACC-62 melanoma 85.6% | SK-MEL-28 melanoma 57.6% | SK-MEL-2 melanoma 48.7% | EKVX NSCLC 85.6% | SN12C renal 52.6% | UO-31 renal 85.3% | TK-10 renal 113% | ACHN renal 77.8% | CAKI-1 renal 72% | A498 renal 98.2% | CCRF-CEM leukemia 30.4% | MOLT-4 leukemia 28%

C=C1CC[C@@H]2[C@]3(C)COC(c4ccco4)O[C@@H]3CC[C@@]2(C)[C@@H]1C/C=C1/C(=O)OCC1OC(C)=O (stereo partly specified)
active: HCT-15 colon -59% | HT29 colon -46% | U251 CNS 8.15% | LOX IMVI melanoma -100% | SN12C renal 3.28% | CCRF-CEM leukemia -19.8% | MOLT-4 leukemia 2.43%
inactive: SNB-19 CNS 75.9% | PC-3 prostate 18.8% | SK-MEL-5 melanoma 43.9% | UACC-62 melanoma 34.5% | SK-MEL-28 melanoma 59.6% | SK-MEL-2 melanoma 59.5% | EKVX NSCLC 89.3% | UO-31 renal 35.4% | TK-10 renal 111% | ACHN renal 33.9% | CAKI-1 renal 36.1% | A498 renal 129%

CC(C)CSc1nc(NCCc2c[nH]c3ccccc23)c(C#N)c(-c2ccc(Cl)cc2)n1
inactive: HCT-15 colon 29.8% | HT29 colon 15.1% | SNB-75 CNS 77.3% | U251 CNS 23.8% | PC-3 prostate 23.1% | UACC-62 melanoma 74.1% | LOX IMVI melanoma 22.5% | SK-MEL-28 melanoma 72.1% | SK-MEL-2 melanoma 90.1% | EKVX NSCLC 46.1% | UO-31 renal 65.1% | TK-10 renal 108% | ACHN renal 67.4% | CAKI-1 renal 50.1% | A498 renal 113% | CCRF-CEM leukemia 20.6% | MOLT-4 leukemia 20.8%

COc1ccc(-c2nc3ccc(C(=O)NN4C(=O)c5ccc([N+](=O)[O-])cc5C4=O)cc3[nH]2)cc1
inactive: HCT-15 colon 95.9% | HT29 colon 87.1% | SNB-75 CNS 83.3% | U251 CNS 97% | PC-3 prostate 90.5% | UACC-62 melanoma 80.2% | LOX IMVI melanoma 87.1% | SK-MEL-28 melanoma 95.6% | SK-MEL-2 melanoma 101% | EKVX NSCLC 90.7% | UO-31 renal 88.6% | TK-10 renal 101% | ACHN renal 98.4% | CAKI-1 renal 92.6% | A498 renal 103% | CCRF-CEM leukemia 83.3% | MOLT-4 leukemia 98.7%

CC12CC[C@@H]3[C@]4(C)COC(c5cn[nH]c5-c5cccc(Cl)c5)O[C@@H]4CC[C@@]3(C)[C@@H]1CC(C1=CCOC1=O)O2 (stereo partly specified)
active: SK-MEL-5 melanoma 8.92%
inactive: HCT-15 colon 35.1% | HT29 colon 28% | SNB-19 CNS 56.8% | U251 CNS 38.6% | PC-3 prostate 12.6% | UACC-62 melanoma 26.9% | LOX IMVI melanoma 40.3% | SK-MEL-28 melanoma 36.3% | SK-MEL-2 melanoma 42.4% | EKVX NSCLC 26% | SN12C renal 47.9% | UO-31 renal 16.4% | TK-10 renal 45.9% | ACHN renal 31.3% | CAKI-1 renal 45.6% | A498 renal 73.6% | CCRF-CEM leukemia 25.5% | MOLT-4 leukemia 12.4%
